A short description of experiment [1]: NCI Yeast Anticancer Drug Screen. Data for the rad50 strain (AID 155).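 Further: 0% = growth of vehicle-only cultures of the same strain.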 The following applies: S. cerevisiae rad50 strain growth inhibition, stronger effect = higher value. Put shortly: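 Cells are treated with compound, grown, and their growth is then scored against vehicle-only cultures of the same repair-deficient yeast strain.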
The nature of experiment [2]: NCI Yeast Anticancer Drug Screen. Data for the mec2-1 strain (AID 157). The note with it: S. cerevisiae mec2-1 strain, stronger effect = higher value. The gist of the method:
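Each compound was tested on mec2-1 yeast, a strain altered in DNA damage repair or cell cycle control. Growth inhibition is reported relative to vehicle.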

Experiment [3] is described as follows: NCI Yeast Anticancer Drug Screen. Data for the sgs1 mgt1 strain (AID 161).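 Further: 0% = growth of cultures given vehicle only.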 The note with it: S. cerevisiae sgs1 mgt1 strain, stronger effect = higher value. Put shortly: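 Inhibition of yeast growth, normalised to vehicle-treated controls, is reported for a strain bearing genetic alterations in DNA damage repair.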
A short description of experiment [4]: NCI Yeast Anticancer Drug Screen. Data for the cln2 rad14 strain (AID 165).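 Further: 0% = growth equal to vehicle treated cultures.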 The following applies: S. cerevisiae cln2 rad14 strain, stronger effect = higher value. The gist of the method: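 Test compounds were added to cln2 rad14 yeast cultures; inhibition of growth was then determined by comparison with vehicle treatment.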
Experiment [5] in a line: NCI Yeast Anticancer Drug Screen. Data for the bub3 strain (AID 167). The following applies: S. cerevisiae bub3 mutant strain, stronger effect = higher value. Put shortly: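 Part of a panel of yeast mutants defective in DNA damage repair or cell cycle regulation. Each strain is grown with compound, and inhibition is calculated relative to solvent-treated cultures.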
Experiment [6] can be described thus: NCI Yeast Anticancer Drug Screen. Data for the mlh1 rad18 strain (AID 175). The note with it: S. cerevisiae mlh1 rad18 strain growth inhibition, stronger effect = higher value. The gist of the method:
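Inhibition values reflect reduced growth of mutant yeast versus vehicle-treated controls following compound exposure; the mutations affect DNA damage repair.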

Setting [7] is: at 5.0 µM (retest, dose inferred, filed as 0.5).
[8] abbreviates: at 50.0 µM (retest, dose inferred, filed as 5.0).

About 79,000 compounds went through this panel and 15% of them were active in at least one assay; those are over-represented in the sample as a whole. Unmarked numbers belong to inactive results. Active and inactive are the calls of the source. No stated cut-off is given here; in the data, active means growth inhibition above about 70%; inactive means the rest.

Our source for the growth inhibition values is PubChem BioAssay (NCI).

For the compound `COc1ccc(Oc2ccc(C(=O)C(CN(C)C)CN(C)C)cc2)cc1`, the growth inhibition was -4% in experiment [1] (setting [7]); 96% (active) in experiment [1] (setting [8]); 84% (active) in experiment [1] (at 50.0 µM); -13% in experiment [2] (setting [7]); 97% (active) in experiment [2] (setting [8]); 87.8% (active) in experiment [2] (at 50.0 µM). Besides, the growth inhibition in experiment [3] (setting [7]) is 11%; in experiment [3] (setting [8]), 98% (active); in experiment [3] (at 50.0 µM), 85.8% (active); in experiment [4] (setting [7]) it was -2%; in experiment [4] (setting [8]), 95% (active); in experiment [4] (at 50.0 µM), 87.8% (active). Further, the growth inhibition was -3% in experiment [5] (setting [7]); 96% (active) in experiment [5] (setting [8]); 85.6% (active) in experiment [5] (at 50.0 µM); 0% in experiment [6] (setting [7]); 96% (active) in experiment [6] (setting [8]); 86.5% (active) in experiment [6] (at 50.0 µM).

With `C/C(=N\Nc1n[nH]c(=S)n1N)c1c(O)cc(C)oc1=O`, the growth inhibition in experiment [1] (setting [7]) was -28%; in experiment [1] (setting [8]), 13%; in experiment [1] (at 50.0 µM), -23%; in experiment [2] (setting [7]), 3%; in experiment [2] (setting [8]) it was 12%; in experiment [2] (at 50.0 µM), 12.1%. Also, the growth inhibition is -1% in experiment [3] (setting [7]); 4% in experiment [3] (setting [8]); 18.9% in experiment [3] (at 50.0 µM); -2% in experiment [4] (setting [7]); 9% in experiment [4] (setting [8]); -21% in experiment [4] (at 50.0 µM). Moreover, the growth inhibition in experiment [5] (setting [7]) is 2%; in experiment [5] (setting [8]), 3%; in experiment [5] (at 50.0 µM) it was 14.1%; in experiment [6] (setting [7]), -2%; in experiment [6] (setting [8]), 2%; in experiment [6] (at 50.0 µM) it was 16.5%.

For the compound `COC(=O)c1ccc(OCCC(=O)CCl)cc1`, the growth inhibition in experiment [1] (setting [7]) was 0%; in experiment [1] (setting [8]), 56%; in experiment [1] (at 50.0 µM), 99.5% (active); in experiment [2] (setting [7]), 1%; in experiment [2] (setting [8]) it was 52%; in experiment [2] (at 50.0 µM) it was 99.8% (active). Further, the growth inhibition in experiment [3] (setting [7]) is 3%; in experiment [3] (setting [8]) it was 55%; in experiment [3] (at 50.0 µM) it was 99.7% (active); in experiment [4] (setting [7]), 4%; in experiment [4] (setting [8]), 31%; in experiment [4] (at 50.0 µM), 69.1%. Further, the growth inhibition in experiment [5] (setting [7]) is 11%; in experiment [5] (setting [8]), 67%; in experiment [5] (at 50.0 µM), 99.6% (active); in experiment [6] (setting [7]), 2%; in experiment [6] (setting [8]) it was 72% (active); in experiment [6] (at 50.0 µM), 97.8% (active).

Consider `O=C(O)C(CCc1cccc2ccccc12)c1ccccc1` (configuration not stated), for which the growth inhibition in experiment [1] (setting [7]) is 13%; in experiment [1] (setting [8]), 97% (active); in experiment [1] (at 50.0 µM), 99.6% (active); in experiment [2] (setting [7]), 2%; in experiment [2] (setting [8]) it was 95% (active); in experiment [2] (at 50.0 µM), 99.2% (active). Moreover, the growth inhibition was 5% in experiment [3] (setting [7]); 98% (active) in experiment [3] (setting [8]); 99.5% (active) in experiment [3] (at 50.0 µM); -4% in experiment [4] (setting [7]); 96% (active) in experiment [4] (setting [8]); 99.3% (active) in experiment [4] (at 50.0 µM). Further, the growth inhibition in experiment [5] (setting [7]) is 3%; in experiment [5] (setting [8]) it was 73% (active); in experiment [5] (at 50.0 µM), 99% (active); in experiment [6] (setting [7]) it was 5%; in experiment [6] (setting [8]) it was 98% (active); in experiment [6] (at 50.0 µM), 99.4% (active).

On to `C1=CC2OC2CCCCCCCC1` (mixture of isomers), for which the growth inhibition in experiment [1] (setting [7]) was 7%; in experiment [1] (setting [8]) it was 75% (active); in experiment [1] (at 50.0 µM), 83.2% (active); in experiment [2] (setting [7]), 0%; in experiment [2] (setting [8]), 80% (active); in experiment [2] (at 50.0 µM), 62.5%. In addition, the growth inhibition in experiment [3] (setting [7]) is 2%; in experiment [3] (setting [8]), 78% (active); in experiment [3] (at 50.0 µM) it was 84.8% (active); in experiment [4] (setting [7]), -2%; in experiment [4] (setting [8]) it was 59%; in experiment [4] (at 50.0 µM), 31.6%. In addition, the growth inhibition in experiment [5] (setting [7]) is -5%; in experiment [5] (setting [8]), 73% (active); in experiment [5] (at 50.0 µM), 50.7%; in experiment [6] (setting [7]), 1%; in experiment [6] (setting [8]) it was 90% (active); in experiment [6] (at 50.0 µM) it was 70.9% (active).

With `Cc1c2cnccc2c(C)c2c1c1ccccc1n2Cc1ccccc1`, the growth inhibition in experiment [1] (setting [7]) was 3%; in experiment [1] (setting [8]), 98% (active); in experiment [1] (at 50.0 µM), 89% (active); in experiment [2] (setting [7]), -2%; in experiment [2] (setting [8]), 75% (active); in experiment [2] (at 50.0 µM), 25.5%. The growth inhibition in experiment [3] (setting [7]) is -2%; in experiment [3] (setting [8]), 94% (active); in experiment [3] (at 50.0 µM), 48.8%; in experiment [4] (setting [7]), -1%; in experiment [4] (setting [8]), 91% (active); in experiment [4] (at 50.0 µM), 28.4%. Also, the growth inhibition in experiment [5] (setting [7]) is -3%; in experiment [5] (setting [8]), 93% (active); in experiment [5] (at 50.0 µM) it was 59.5%; in experiment [6] (setting [7]), -8%; in experiment [6] (setting [8]), 97% (active); in experiment [6] (at 50.0 µM) it was 62.7%.

On to `COc1ccc(OC(=O)c2ccccc2)c2c1C(=O)C=CC2=O`, for which the growth inhibition in experiment [1] (setting [7]) is 5%; in experiment [1] (setting [8]) it was 38%; in experiment [1] (at 50.0 µM) it was 92.7% (active); in experiment [2] (setting [7]), 10%; in experiment [2] (setting [8]) it was 38%; in experiment [2] (at 50.0 µM) it was 84.2% (active). In addition, the growth inhibition in experiment [3] (setting [7]) is -38%; in experiment [3] (setting [8]), 21%; in experiment [3] (at 50.0 µM), 90.2% (active); in experiment [4] (setting [7]) it was 0%; in experiment [4] (setting [8]) it was 18%; in experiment [4] (at 50.0 µM), 51.5%. The growth inhibition in experiment [5] (setting [7]) was -1%; in experiment [5] (setting [8]), 24%; in experiment [5] (at 50.0 µM), 76.8% (active); in experiment [6] (setting [7]) it was 9%; in experiment [6] (setting [8]) it was 24%; in experiment [6] (at 50.0 µM), 67.8%.

For `COc1ccc2c(c1)C(Br)CCC(Br)C2=O` (configuration not stated), the growth inhibition in experiment [1] (setting [7]) was -20%; in experiment [1] (setting [8]) it was 2%; in experiment [1] (at 50.0 µM), 47.6%; in experiment [2] (setting [7]), -48%; in experiment [2] (setting [8]), -18%; in experiment [2] (at 50.0 µM), 56.2%. The growth inhibition in experiment [3] (setting [7]) was -17%; in experiment [3] (setting [8]), 26%; in experiment [3] (at 50.0 µM), 80.3% (active); in experiment [4] (setting [7]), 13%; in experiment [4] (setting [8]) it was 39%; in experiment [4] (at 50.0 µM), 33.5%. Moreover, the growth inhibition in experiment [5] (setting [7]) was -36%; in experiment [5] (setting [8]), 51%; in experiment [5] (at 50.0 µM), 88.7% (active); in experiment [6] (setting [7]), -20%; in experiment [6] (setting [8]), 34%; in experiment [6] (at 50.0 µM), 91.8% (active).

As to `O=C(CBr)N1c2ccccc2S(=O)(=O)c2ccc3ccccc3c21`, the growth inhibition was 36% in experiment [1] (setting [7]); 97% (active) in experiment [1] (setting [8]); 79.5% (active) in experiment [1] (at 50.0 µM); 49% in experiment [2] (setting [7]); 98% (active) in experiment [2] (setting [8]); 87% (active) in experiment [2] (at 50.0 µM). In addition, the growth inhibition is 66% in experiment [3] (setting [7]); 98% (active) in experiment [3] (setting [8]); 81.2% (active) in experiment [3] (at 50.0 µM); 36% in experiment [4] (setting [7]); 96% (active) in experiment [4] (setting [8]); 64.5% in experiment [4] (at 50.0 µM). Moreover, the growth inhibition in experiment [5] (setting [7]) is 79% (active); in experiment [5] (setting [8]), 97% (active); in experiment [5] (at 50.0 µM), 76.5% (active); in experiment [6] (setting [7]), 79% (active); in experiment [6] (setting [8]), 97% (active); in experiment [6] (at 50.0 µM), 89.8% (active).
